Our source for the growth values is PubChem BioAssay (NCI).

Test systems include BT-549 breast; MDA-MB-435 melanoma; SW-620 colon; MCF7 breast; HCT-116 colon; KM12 colon; HCC-2998 colon.
Assay in all cases: NCI-60 one-dose screen, 48 h (100 = growth as untreated, 0 = no growth, -100 = all killed)
What all share (settings): 10 µM unless noted

Each structure is given as a SMILES string. “And” between values parts separate entries of the source, which are not always exact repeats. Equal values may be shown once. The panel holds about 83,000 compounds, 20% with a hit somewhere; the sample as a whole holds those more often.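 Single-concentration screen, 48 h exposure, 96-well plates. Endpoint: percent growth. Below 10 = active.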 Values without a mark were called inactive. The source made the active and inactive calls.

In the case of `COc1ccc(C(=O)COc2cccc(/C=C3\CSc4ccc(C)cc4C3=O)c2)cc1`, the growth was 108% in the assay with BT-549 breast; 69.5% in the assay with MDA-MB-435 melanoma; -21.5% (active) with SW-620 colon; 30.9% with MCF7 breast; 53.1% in the assay with HCT-116 colon; 79.6% with KM12 colon.

With `Cc1cc2c3c(nc4ccccc42)C(=O)c2cccnc2-c3n1`, the growth in the assay on MCF7 breast was -74.8% [100 µM] (active) and -100% [100 µM] (active).

`CC1(C)CCCC(C)(C2CCC3(C)C2C(O)CC2C4(C)CCC(O)C(C)(C)C4C(O)CC23C)O1` (stereo unspecified): the growth with MCF7 breast was -19.1% [100 µM] (active) and -85.7% [100 µM] (active).

For `Cc1ccc(NS(=O)(=O)c2ccc(-c3cnc(C4CC4)o3)cc2)cc1`, the growth is 40.4% with BT-549 breast; -3.14% (active) in the assay on MDA-MB-435 melanoma; 12.4% with SW-620 colon; 11.8% in the assay on HCT-116 colon; 69.2% in the assay with HCC-2998 colon; 20.5% with KM12 colon.

`C=C[C@H]1C[C@@H]2C[C@@H]3[C@H]4C/C=C\C(=O)NCCCC5NC(=O)C(=C(O)/C=C/[C@@H]4CC(=O)[C@H]3[C@@H]2[C@H]1C)C5=O` (stereo partly specified): the growth in the assay with MDA-MB-435 melanoma is -19.2% (active); in the assay with SW-620 colon, -58.2% (active); in the assay with MCF7 breast, -63.8% (active); in the assay on HCC-2998 colon it was -30% (active); in the assay with KM12 colon, -17.4% (active).

On to `O=S(=O)(OCCO)c1ccccc1`, for which the growth in the assay on BT-549 breast was 105%; in the assay with MDA-MB-435 melanoma, 98.2%; with SW-620 colon, 101%; in the assay with HCT-116 colon, 104%; in the assay with HCC-2998 colon it was 113%; with KM12 colon, 103%.

Take `Cc1cc(C)c(S(=O)O)c(C)c1`: the growth was 104% in the assay with BT-549 breast; 103% in the assay with MDA-MB-435 melanoma; 103% in the assay on SW-620 colon; 109% in the assay with HCT-116 colon; 110% in the assay on HCC-2998 colon; 112% in the assay on KM12 colon.

`O=C1C=C(Nc2ccc(S(=O)(=O)Nc3nccs3)cc2)c2ccccc2C1=O`: the growth with MCF7 breast is -89% [100 µM] (active) and -74.5% [100 µM] (active).

Consider `COc1cc(C2CC(=O)Nc3c2ccc2ccccc32)cc(Br)c1OC` (stereo unspecified), for which the growth is 10.9% in the assay on BT-549 breast; -55.5% (active) with MDA-MB-435 melanoma; 20% in the assay with SW-620 colon; 9.65% (active) with MCF7 breast; 11.2% with HCT-116 colon; 16.2% in the assay on KM12 colon.

In the case of `CCCCCCCCCCCCCCCC[N+]1(C)CCOCC1`, the growth with BT-549 breast was 15.1%; in the assay with MDA-MB-435 melanoma it was 26.9%; in the assay on SW-620 colon, 6.63% (active); in the assay on MCF7 breast it was 61.6%; in the assay with HCC-2998 colon it was 13.9%; in the assay with KM12 colon it was -94.4% (active).

Take `c1ccc2cc(Cn3c(-c4ccc5ccccc5c4)[n+](Cc4ccc5ccccc5c4)c4ccccc43)ccc2c1`: the growth with BT-549 breast was -46.5% (active); in the assay on MDA-MB-435 melanoma, -80.4% (active); with SW-620 colon, -85% (active); with HCT-116 colon it was -61% (active); in the assay on HCC-2998 colon it was -88.7% (active); in the assay on KM12 colon it was -90.6% (active).

Turning to `CCN1CCN(C(=S)SCC(=O)Nc2nc3ccc(OC)cc3s2)CC1`, the growth with BT-549 breast was 89.5%; in the assay with MDA-MB-435 melanoma it was 107%; in the assay on SW-620 colon, 110%; in the assay with MCF7 breast it was 96.3%; with HCT-116 colon it was 95.8%; in the assay on KM12 colon it was 90.6%.

In the case of `Cc1ccc(C(=O)Nc2ccccc2N)cc1`, the growth in the assay on BT-549 breast was 61.5%; with MDA-MB-435 melanoma, 68.3%; in the assay with SW-620 colon, 60%; in the assay with MCF7 breast, 74.8%; in the assay on HCC-2998 colon, 77.1%; with KM12 colon, 87.4%.

On to `Cc1ccccc1-c1cc(-c2ccc(Br)s2)[nH]c(=O)c1C#N`, for which the growth is 105% in the assay on BT-549 breast; 103% with MDA-MB-435 melanoma; 108% in the assay with SW-620 colon; 93.3% in the assay with HCT-116 colon; 104% in the assay on HCC-2998 colon; 105% in the assay on KM12 colon.

As to `COc1ccccc1CNCCCCCCCCCCCCN1C(=O)c2ccc3c4c(ccc(c24)C1=O)C(=O)N(CCCCCCCCCCCCNCc1ccccc1OC)C3=O`, the growth in the assay on BT-549 breast is 70.5%; in the assay with MDA-MB-435 melanoma it was 58%; in the assay on SW-620 colon it was 74.1%; with HCT-116 colon it was -43% (active); with HCC-2998 colon, 80.9%; in the assay with KM12 colon it was 46.6%.

`COc1cc(-c2nc(SC(C)C)nc(Nc3ccccc3C)c2C#N)cc(OC)c1OC`: the growth in the assay with BT-549 breast was 109%; in the assay on MDA-MB-435 melanoma it was 106%; in the assay on SW-620 colon, 104%; in the assay with MCF7 breast it was 101%; in the assay with HCC-2998 colon it was 106%; in the assay with KM12 colon, 104%.

As to `COc1cc(/C=N/NC(=O)c2cnn3c2NC(c2ccccc2)C3)ccc1OC1CCCC1` (stereo unspecified), the growth in the assay on BT-549 breast was 16.8%; in the assay with MDA-MB-435 melanoma, 0.812% (active); in the assay on SW-620 colon, 18.3%; in the assay with HCT-116 colon, 18.9%; in the assay with HCC-2998 colon it was 63.8%; in the assay with KM12 colon it was 18.1%.

For the compound `c1ccc(-c2n(Cc3ccc4ccccc4n3)c3ccccc3[n+]2Cc2ccc3ccccc3n2)cc1`, the growth is -0.501% (active) in the assay with BT-549 breast; -12.7% (active) in the assay on MDA-MB-435 melanoma; 2.87% (active) with SW-620 colon; 1.36% (active) with MCF7 breast; -3.47% (active) in the assay on HCC-2998 colon; -61.2% (active) in the assay with KM12 colon.

For `NC(=O)c1nc2c([nH]c1=O)CCCC2`, the growth in the assay with BT-549 breast was 115%; in the assay with MDA-MB-435 melanoma, 113%; with SW-620 colon, 101%; with MCF7 breast, 98.7%; in the assay with HCT-116 colon, 109%; in the assay on KM12 colon, 98.8%.

Regarding `COc1ccc(-c2nc(Nc3ccc(F)cc3)nc(Nc3ccc4c(c3)nc(C)n4Cc3ccccc3)n2)cc1`, the growth is 70.7% in the assay with BT-549 breast; 34.1% in the assay with MDA-MB-435 melanoma; 45.7% in the assay on SW-620 colon; 22.6% in the assay on MCF7 breast; 23.4% in the assay with HCT-116 colon; 45.5% in the assay with HCC-2998 colon. The growth in the assay with KM12 colon is 26%.

With `C=C1C(=O)OC2/C=C(/C)C3(O)OC(C)(CC(OC(=O)C(C)C)C12)CC3OC(C)=O` (stereo unspecified), in the assay with MCF7 breast, the growth was -83.4% [100 µM] (active).
